Screens as filed in PubChem.
ADAM17 inh: ADAM17 inhibitors, primary screen, biochemical, QFRET | Disintegrin and metalloproteinase domain-containing protein 17 (Homo sapiens), P78536 | recombinant ADAM17, EDANS/DABCYL FRET peptide cleavage | inhibition, % at 6.95 µM | 370,000 tested, 0.83% active;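 active = inhibition above the mean of compounds lying between control limits plus 3 SD, set per campaign, cut at about 8.5% in these data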;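 note: 0% = DMSO-only wells as the low control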
Target sequence (P78536 215-824 limits assumed): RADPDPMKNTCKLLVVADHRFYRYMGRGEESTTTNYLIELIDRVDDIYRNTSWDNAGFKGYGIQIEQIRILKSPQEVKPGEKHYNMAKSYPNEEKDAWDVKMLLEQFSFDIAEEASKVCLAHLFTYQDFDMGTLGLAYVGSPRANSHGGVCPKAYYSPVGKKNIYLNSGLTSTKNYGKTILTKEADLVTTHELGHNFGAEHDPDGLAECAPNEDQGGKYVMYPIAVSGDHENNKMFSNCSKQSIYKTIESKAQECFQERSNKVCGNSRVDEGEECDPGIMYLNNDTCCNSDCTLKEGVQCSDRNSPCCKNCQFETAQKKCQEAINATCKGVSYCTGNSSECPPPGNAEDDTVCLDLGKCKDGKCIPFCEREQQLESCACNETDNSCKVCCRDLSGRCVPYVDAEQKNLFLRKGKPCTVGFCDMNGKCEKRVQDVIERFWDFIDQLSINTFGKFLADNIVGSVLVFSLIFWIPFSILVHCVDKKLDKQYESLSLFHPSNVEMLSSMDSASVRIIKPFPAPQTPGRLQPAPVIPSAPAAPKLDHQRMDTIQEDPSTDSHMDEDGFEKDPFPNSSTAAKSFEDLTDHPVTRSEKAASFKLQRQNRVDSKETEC
GRIN3A LBD mod: binders of NR3A ligand-binding domain, primary screen, biophysical, differential scanning fluorimetry, uHTS; Glutamate receptor ionotropic, NMDA 3A (GRIN3A) ligand-binding domain; NR3A LBD differential scanning fluorimetry, Tm shift; 0% = protein alone, 100% = glycine-bound protein; Tm shift relative to glycine control, % at 25 µM; 340,000 tested, 2.5% active;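 active = melting temperature shift of at least 10% of the positive control shift, at one fixed dose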
rCAG binder: binders of r(CAG) RNA repeats, primary screen, biochemical, fluorescence. inhibition, % at 3 µM. 370,000 tested, 1.3% active. r(CAG) RNA repeat, TO-PRO-1 dye displacement fluorescence;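 active = inhibition above the plate cutoff, the mean of all test compounds on that plate plus 3 SD, cut at about 35% in these data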;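 note: 0% = DMSO alone and 100% = 100 µM mitoxantrone as full dye displacement; higher means more dye released from RNA so lower well fluorescence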
ADAM10 inh: human ADAM10 inhibitors, primary screen, biochemical, QFRET, HTS; Disintegrin and metalloproteinase domain-containing protein 10 (Homo sapiens), O14672; recombinant ADAM10, EDANS/DABCYL FRET peptide cleavage, 3 h; inhibition, % at 7 µM; 370,000 tested, 0.62% active; AID 720582, 2013;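 active = inhibition above a per-campaign cutoff equal to the mean of compounds falling between control-based bounds plus 3 SD, cut at about 20% in these data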;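 note: 0% = DMSO wells while the 100% control is not disclosed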
AHR activator: AHR activators, primary screen, cell-based, luminescence, luciferase reporter, human; Aryl hydrocarbon receptor (Homo sapiens), P35869; AHR-responsive luciferase reporter cells; activation, % at 5 µM; 320,000 tested, 2.5% active; AID 2796, 2010; in the data active = activation above about 47%;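 note: 0% = vehicle wells and 100% = reference agonist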
KLK7 zymogen act: proKLK7 zymogen activators, primary screen, biochemical, fluorescence intensity; purified proKLK7, EDANS-DABCYL substrate fluorescence; 100% is mature enzyme control, 0% vehicle; activation, % at 7 µM; 370,000 tested, 0.9% active; AID 652039, 2013;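 active = activation above the mean of all tested compounds plus 3 SD, computed per campaign excluding outliers beyond control limits, cut at about 13% in these data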
ADAM10 counter: ADAM10 inhibitors, counter-screen for ADAM17 exosite inhibitor project, biochemical, FRET, human ADAM10; inhibition, % at 6.95 µM; recombinant ADAM10, EDANS/DABCYL FRET peptide cleavage, 3 h; AID 743256, 2014; 2,900 tested, 47% active; shares compounds with ADAM17 inh;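 active = mean inhibition over the triplicate runs exceeds the activity threshold set in the earlier primary screen, cut at about 20% in these data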;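 note: 0% = DMSO wells and 100% = marimastat wells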
ADAM17 confirm: ADAM17 inhibitors, hit retest, confirmation, biochemical, QFRET peptide cleavage; recombinant ADAM17, EDANS/DABCYL QFRET peptide cleavage; shares compounds with ADAM17 inh; 2,900 tested, 65% active; inhibition, % at 6.95 µM;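 active = mean inhibition across replicates above the hit cutoff set in the primary screen, cut at about 8.5% in these data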;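 note: 0% = DMSO wells and 100% = marimastat wells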
Numbers without * were called inactive; i = inactive; / = no result shown. Only some compounds are listed: those with a hit (about 7% of all), similar ones and a draw of the others.

SMILES	ADAM17 inh	GRIN3A LBD mod	rCAG binder	ADAM10 inh	AHR activator	KLK7 zymogen act	ADAM10 counter	ADAM17 confirm
CC(C)NC(=O)N(C)C[C@H]1Oc2ccc(NC(=O)Cc3ccccc3)cc2C(=O)N([C@H](C)CO)C[C@@H]1C	9.1*	-1	0	1	0	1	-9	1
CC(=O)NCCN1C(=O)S/C(=C\c2cccs2)C1=O	6	0	11	15	2	1	/	/
COc1ccccc1NC(=O)c1ccc(NC(=O)COC(=O)CCC2CCCC2)cc1	9.4*	6	12	13	8	0	27*	15*
CC(C)(C)OC(=O)NCCCC[C@H](NC(=O)c1nc[nH]c1C(=O)NCc1ccccc1)C(=O)OC(C)(C)C	9.2*	-16	1	17	6	0	35*	20*
CCN(C(=O)COC(=O)c1cc(S(=O)(=O)N(C)C)ccc1Cl)C1CCS(=O)(=O)C1 (centres undefined)	-3	1	-2	-5	0	0	/	/
COc1ccc(C2=Nn3c(nnc3-c3ccccc3F)SC2)cc1OC1CCCC1	11*	-4	3	27*	41	1	24*	17*
Cc1ccc(C)c(C(=O)OCC(=O)Nc2cccc(S(=O)(=O)N3CCCCC3)c2)c1	12*	3	10	8	1	0	32*	19*
Cc1cc(Cl)nc(Cl)c1C(=O)NCCc1ccccc1	1	4	0	-1	-1	0	/	/
CCOC(=O)C1=CCN(S(=O)(=O)c2ccccc2)C1c1ccc(Cl)cc1 (centres undefined)	4	/	3	4	/	1	/	/
Cc1ccccc1C(=O)c1c[nH]c(C(=O)NCC2CCCO2)c1 (centres undefined)	9.2*	0	1	9	2	1	-10	1
CCC(C)c1ccc(O)c(NC(=O)c2cncc(Br)c2)c1 (centres undefined)	10*	-25	8	19	21	-1	14	9.8*
N#CC(C#N)=C1C=C2C=C(N3CCCCCC3)CCC2CC1 (centres undefined)	9.7*	-9	i	-15	/	10	0	5
CCCCOCC1CN(CCCC)S(=O)(=O)c2c(NCc3cc(OC)c(OC)c(OC)c3)cccc2O1 (centres undefined)	1	/	8	-3	/	0	/	/
COC(=O)C1CN(C2CCCC2)CCS(=O)(=O)N1Cc1ccc(Cl)cc1 (centres undefined)	-6	/	4	-9	/	1	/	/
Cc1cc(Nc2ccc(C(=O)O)cc2)nc(N)n1	-7	0	-5	-8	-2	0	/	/
CC(=O)c1cccc(NC(=O)C2CCCC2)c1	9.5*	-1	2	-1	1	0	-7	-3
O=C1NC[C@H](Cc2ccccc2)N(C[C@H]2CCCN2C[C@H](Cc2ccccc2)N2C[C@H](Cc3ccccc3)N(CC3CCCCC3)C(=O)C2=O)C1=O	9.0*	-4	5	15	/	0	20*	9.3*
C[C@H]1CN([C@@H](C)CO)C(=O)Cc2cc(NC(=O)C3CC3)ccc2O[C@H]1CN(C)Cc1ccc(Oc2ccccc2)cc1	9.3*	-16	0	19	0	0	29*	19*
COc1ccc(C)cc1NC(=O)CSc1nnc(COc2ccc(Cl)cc2)n1Cc1ccco1	11*	-16	0	20	9	0	32*	18*
O=C(COC(=O)CCc1ccc(S(=O)(=O)N2CCCCC2)cc1)Nc1cccc2ccccc12	13*	-10	5	18	-1	1	26*	12*
COC(=O)CN1C(=O)C2(C(C#N)=C(N)Oc3c2c(C)nn3-c2ccccc2)c2ccccc21 (centres undefined)	13*	-3	4	4	7	-1	-2	2
COc1ccc(CN2C(C(=O)NCC(C)C)CSCCS2(=O)=O)cc1 (centres undefined)	1	/	-2	4	/	0	/	/
O=C(Nc1ccc(C(F)(F)F)cc1)OC1CCC12CCC(c1ccccc1)CC2 (centres undefined)	-1	/	2	-2	/	1	/	/
CS(=O)(=O)NCc1nnc(SCC(=O)NC2CCCCC2)n1-c1ccc(F)cc1	9.1*	6	0	10	2	0	-1	5
O=C(OCCN1CCN(C2CN(Cc3cn(Cc4ccc([N+](=O)[O-])cc4)nn3)S(=O)(=O)C2)CC1)c1cc2ccccc2o1 (centres undefined)	-3	/	0	1	/	0	/	/
SMILES	ADAM17 inh	GRIN3A LBD mod	rCAG binder	ADAM10 inh	AHR activator	KLK7 zymogen act	ADAM10 counter	ADAM17 confirm
Cc1oc2c(CN3CCCCC3C)c(O)ccc2c(=O)c1-c1ccc(Br)cc1 (centres undefined)	-358	0	-3	i	/	10	/	/
CC(C)(C)c1cc(C(=O)CCN2CCOCC2)cc(C(C)(C)C)c1O	9.4*	0	-10	13	0	0	-3	3
S=C(SCc1nc(-c2ccc(Cl)cc2)no1)N1CCSCC1	-5	/	1	-9	/	0	/	/
COCCOc1ccc(C(F)(F)F)cc1NC(=O)CN1C(=O)NC2(CCCc3ccccc32)C1=O (centres undefined)	9.7*	-16	2	17	8	0	16	10*
CC(C)n1cc(NC(=O)C2CC(c3cccc(Br)c3)=NO2)cn1 (centres undefined)	9.0*	-10	2	13	7	1	-5	-3
CCOC(=O)C1(C(=O)OCC)NC(=O)CC1C(C)C (centres undefined)	-2	1	2	-5	/	-1	/	/
O=S(=O)(Nc1ccc(O)c(Sc2nc3ccccc3s2)c1)c1ccc(F)cc1	10*	9	26	19	12	0	34*	23*
CC(NC(=S)Nc1ccc(OC(F)F)c(Cl)c1)C(C)(C)C (centres undefined)	5	6	2	8	10	0	/	/
CN(C(=O)COC(=O)c1ccccc1SCC(=O)N1CCCC1)C1CCS(=O)(=O)C1 (centres undefined)	9.0*	0	-1	16	0	0	-12	0
CC(=O)OCC(=O)N1CCN(C(=O)C(=O)c2cccc(C(F)(F)F)c2)CC1	-5	/	0	-15	/	1	/	/
